Reference: PubChem BioAssay (NCATS)
Several values for one entry are separate records, joined by “and”; a condition that tells them apart may be missing. Equal entries are not always repeated. Records with an inconclusive call do not appear. A structure can be active in one record and inactive in another. Activity calls are given as the source filed them. Unless noted, calls come from the whole dose curve; as a rule, active = well fitted curve in the direction sought with a large enough effect; inconclusive = small, poorly fitted or top-dose-only effect, or another doubt; inactive = no such curve, though single readings can be large; an effect the other way counts as inactive or inconclusive.

Experiments:
[1] = system: Hek293T; assay: Primary qHTS to identify gynecologic anti-cancer compounds using libraries of approved drugs and bioactive compounds (AID 1345084); settings: Gynecologic cancer cell panel viability, ATPlite luminescence, 48 h, control line for the selectivity index; series mostly up to 57.5 µM; note: % is set by controls: 0 for no effect and ±100 for the full control effect; nearly all actives have a fitted effect of over 55% in size
Summary of the method: (§1)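 Cells, 1,000 per well, were allowed to settle for 16 h at 37 C before compound addition. Five concentrations were tested for 48 h, and viability was read by ATPlite luminescence after 15 min at room temperature.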

[2] = system: JEG-3; assay: as above; settings: Gynecologic cancer cell panel viability, ATPlite luminescence, 48 h; series mostly up to 57.5 µM
Summary of the method: as §1

[3] = system: OV90; assay: as above; settings: Gynecologic cancer cell panel viability, ATPlite luminescence, 48 h; series mostly up to 57.5 µM
Summary of the method: as §1

[4] = system: PA-1; assay: as above; settings: Gynecologic cancer cell panel viability, ATPlite luminescence, 48 h; series mostly up to 57.5 µM
Summary of the method: as §1

[5] = system: Tov-21-G; assay: as above; settings: Gynecologic cancer cell panel viability, ATPlite luminescence, 48 h; series mostly up to 57.5 µM
Summary of the method: as §1

[6] = system: Tov112D; assay: as above; settings: Gynecologic cancer cell panel viability, ATPlite luminescence, 48 h; series mostly up to 57.5 µM
Summary of the method: as §1

[7] = Drug repurposing screens with cells derived from glioblastoma tumor samples (AID 1345199); settings: GBM patient neurospheres viability, ATP luminescence, 48 h; note: nearly all actives have a fitted effect of over 40% in size; note: potency is the fitted concentration of half-maximal effect; for activity, negative = cell killing: % is set by controls: 0 for no effect and ±100 for the full control effect
Summary of the method: (§2)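 Primary testing used CD133+ neurospheres from four GBM patients, seven concentrations, 48 h exposure and ATP-based viability; confirmation added three slower-growing patient lines.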

[8] = system: astro; assay: as above; settings: viability, ATP luminescence, 48 h; series mostly up to 45.9 µM
Summary of the method: as §2

[9] = system: SKOV3; assay: Primary qHTS to identify gynecologic anti-cancer compounds using libraries of approved drugs and bioactive compounds (AID 1345084); settings: Gynecologic cancer cell panel viability, ATPlite luminescence, 48 h; series mostly up to 57.5 µM; note: % is set by controls: 0 for no effect and ±100 for the full control effect; nearly all actives have a fitted effect of over 55% in size
Summary of the method: as §1

[10] = target: Nuclear receptor subfamily 1 group I member 2 (Rattus norvegicus) (UniProt Q9R1A7); assay: qHTS assay for small molecule activators of the rat pregnane X receptor (rPXR) signaling pathway (AID 651751; call rule not given here; note: 0% is about no effect); settings: rPXR reporter cells, luciferase (One-Glo), 24 h
[11] = qHTS assay for small molecule activators of the human pregnane X receptor (PXR) signaling pathway (AID 720659; call rule not given here; note: 0% is about no effect)
[12] = at 20 µM (top of the series), tumour line C
[13] = at 21.2 µM (top of the series), tumour line B
[14] = at 45.9 µM (top of the series), tumour line B
[15] = at 45.9 µM (top of the series), tumour line D
[16] = at 46 µM (top of the series), tumour line A
[17] = at 46.1 µM (top of the series), tumour line C

Chain of Nuclear receptor subfamily 1 group I member 2 (Rattus norvegicus) (Q9R1A7 whole entry, looked up): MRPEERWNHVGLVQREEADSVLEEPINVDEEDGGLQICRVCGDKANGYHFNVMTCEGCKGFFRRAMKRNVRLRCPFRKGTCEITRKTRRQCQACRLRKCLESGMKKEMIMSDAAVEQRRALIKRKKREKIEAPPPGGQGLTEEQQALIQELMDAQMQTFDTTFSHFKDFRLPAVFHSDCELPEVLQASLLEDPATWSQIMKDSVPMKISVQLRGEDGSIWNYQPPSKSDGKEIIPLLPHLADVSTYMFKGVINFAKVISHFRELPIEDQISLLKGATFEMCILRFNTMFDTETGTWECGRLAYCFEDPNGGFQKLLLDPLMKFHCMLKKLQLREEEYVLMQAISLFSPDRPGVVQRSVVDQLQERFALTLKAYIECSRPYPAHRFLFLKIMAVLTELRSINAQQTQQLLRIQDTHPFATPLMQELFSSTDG

CC(=O)O[C@]1(C(C)=O)CC[C@H]2[C@@H]3C=C(C)C4=CC(=O)CC[C@]4(C)[C@H]3CC[C@@]21C
inactive: Potency [1] | Potency [2] | Potency [3] | Potency [4] | Potency [5] | Potency [6] | activity, negative = cell killing [7, 12] -0.988% | activity, negative = cell killing [7, 13] -20.3% | activity, negative = cell killing ([7]; at 21.2 µM (top of the series), tumour line D) 13.6% | Potency [8]

O=C(O)Cc1csc(-c2ccc(Cl)cc2)n1
inactive: Potency [1] | Potency [2] | Potency [3] | Potency [4] | Potency [5] | Potency [6] | activity, negative = cell killing [7, 14] -6.84% | activity, negative = cell killing [7, 15] 8.21% | activity, negative = cell killing [7, 16] -20.7% | activity, negative = cell killing [7, 17] -23.2% | Potency [8]

O=C(CN1CCN(Cc2ccc3c(c2)OCO3)CC1)N1c2ccccc2Sc2ccccc21
inactive: Potency [1] | Potency [2] | Potency [3] | Potency [4] | Potency [5] | Potency [6]

NC(=O)n1c(O)c(C(=O)c2cccs2)c2cc(Cl)ccc21
active: Potency ([7]; tumour line A) 22.4 µM | Potency ([7]; tumour line C) 18.4 µM
inactive: Potency [1] | Potency [2] | Potency [3] | Potency [9] | Potency [5] | Potency [6] | activity, negative = cell killing [7, 14] -6.38% | activity, negative = cell killing [7, 15] -26.9%

CC(=O)NCCCCCC(=O)O
inactive: Potency [1] | Potency [2] | Potency [3] | Potency [4] | Potency [5] | Potency [6] | activity, negative = cell killing [7, 14] -15.6% | activity, negative = cell killing [7, 15] -10% | activity, negative = cell killing [7, 16] -23.3% | activity, negative = cell killing [7, 17] -20.2% | Potency [8]

Oc1ccc(Cl)cc1Cc1cc(Cl)ccc1O
inactive: Potency [1] | Potency [2] | Potency [3] | Potency [4] | Potency [5] | Potency [6] | max response [10] -15% and -0.451% | outcome [11]
active: Potency [8] 11.2 µM

CCOc1ccc(NC(C)=O)cc1
inactive: Potency [1] | Potency [2] | Potency [4] | Potency [9] | Potency [5] | Potency [6] | activity, negative = cell killing [7, 14] 4.81% | activity, negative = cell killing [7, 15] -8.88% | activity, negative = cell killing [7, 16] -27% | activity, negative = cell killing [7, 17] -1.2% | max response [10] 2.72% and -0.111% | outcome [11]

O=C(O)CCc1nc2ccccc2[nH]1
inactive: Potency [1] | Potency [2] | Potency [3] | Potency [9] | Potency [5] | Potency [6] | activity, negative = cell killing [7, 14] -11.4% | activity, negative = cell killing [7, 15] 5.36% | activity, negative = cell killing [7, 16] -40.1% | activity, negative = cell killing [7, 17] -13.5% | Potency [8]

CCOC(=O)C(C#N)=C(c1ccccc1)c1ccccc1
active: Potency ([7]; tumour line A) 11.2 µM
inactive: Potency [1] | Potency [2] | Potency [4] | Potency [9] | Potency [5] | Potency [6] | activity, negative = cell killing [7, 14] -12.8% | activity, negative = cell killing [7, 15] -4.23% | Potency [8]

NS(=O)(=O)c1ccc(Cl)c(S(N)(=O)=O)c1
inactive: Potency [1] | Potency [2] | Potency [4] | Potency [9] | Potency [5] | Potency [6] | activity, negative = cell killing [7, 14] -6.27% | activity, negative = cell killing [7, 15] -11.1% | activity, negative = cell killing [7, 16] -23.6% | activity, negative = cell killing [7, 17] 27.6% | Potency [8]

CN1CCN(C2=Nc3cc(F)ccc3Cc3ccccc32)CC1
inactive: Potency [1] | Potency [2] | Potency [4] | Potency [9] | Potency [5] | Potency [6] | Potency [8]

C#C[C@]1(O)CC[C@H]2[C@@H]3CCC4=CC(=O)CC[C@@H]4[C@H]3CC[C@@]21CC
inactive: Potency [1] | Potency [2] | Potency [3] | Potency [9] | Potency [5] | Potency [6] | activity, negative = cell killing [7, 14] -8.91% | activity, negative = cell killing [7, 15] -3.36% | activity, negative = cell killing [7, 17] 6% | Potency [8]

Cc1nc(-c2ccc(Cl)cc2)oc1COC(C)(C)C(=O)O
inactive: Potency [1] | Potency [2] | Potency [4] | Potency [9] | Potency [5] | Potency [6] | activity, negative = cell killing [7, 14] -18.8% | activity, negative = cell killing [7, 15] -2.81% | activity, negative = cell killing [7, 17] -9.1% | Potency [8]

CCCCc1cc2ccccc2c(OCCN(C)C)n1
inactive: Potency [1] | Potency [2] | Potency [4] | Potency [5] | Potency [6] | activity, negative = cell killing [7, 12] -4.36% | activity, negative = cell killing [7, 13] -17.4%

C=C[C@H]1CN2CC[C@H]1C[C@H]2[C@H](O)c1ccnc2ccc(OC)cc12
active: Potency ([7]; tumour line A) 11.2 µM and 17.8 µM
inactive: Potency [1] | Potency [2] | Potency [4] | Potency [9] | Potency [5] | Potency [6] | activity, negative = cell killing [7, 14] -17.2% and -20.5% | activity, negative = cell killing [7, 17] -25.6% and -17.6% | Potency [8]

O=C1C(O)=C(O)C(=O)C(O)=C1O
inactive: Potency [1] | Potency [2] | Potency [3] | Potency [9] | Potency [5] | activity, negative = cell killing [7, 14] -1.83% | activity, negative = cell killing [7, 15] -8.56% | activity, negative = cell killing [7, 16] -7.89% | activity, negative = cell killing [7, 17] 12.8% | Potency [8]

O=C(Oc1cccc2cccnc12)c1ccccc1
inactive: Potency [1] | Potency [2] | Potency [3] | Potency [5] | Potency [6] | activity, negative = cell killing [7, 14] -24.1% | activity, negative = cell killing [7, 15] -26.2% | activity, negative = cell killing [7, 17] -9.14% | Potency [8]

CN(C)CCC[C@@]1(c2ccc(F)cc2)OCc2cc(C#N)ccc21
inactive: Potency [1] | Potency [2] | Potency [4] | Potency [9] | Potency [5] | Potency [6] | activity, negative = cell killing [7, 14] 11.5% | activity, negative = cell killing [7, 15] -13.7% | activity, negative = cell killing [7, 16] -29.3% | activity, negative = cell killing [7, 17] 2.89%

CC1(COc2ccc(CC3SC(=O)NC3=O)cc2)CCCCC1 (stereo unspecified)
inactive: Potency [1] | Potency [2] | Potency [4] | Potency [9] | Potency [5] | Potency [6] | max response [10] 13.5%

COc1cc([C@H]2Oc3cc([C@H]4Oc5cc(O)cc(O)c5C(=O)[C@@H]4O)ccc3O[C@@H]2CO)ccc1O
inactive: Potency [1] | Potency [2] | Potency [3] | Potency [9] | Potency [5] | Potency [6] | activity, negative = cell killing [7, 14] -0.835% | activity, negative = cell killing [7, 15] -13.1% | activity, negative = cell killing [7, 17] -7.07% | outcome [11]
